Screening results: PubChem, Broad Institute
BJeLR viab HTS – BJeLR cell viability loss, primary screen, luminescence, CellTiterGlo ATP; BJeLR fibroblasts viability, 48 h; HRASV12, hTERT and SV40 LT/ST transformed; viability loss activity score, % (concentration not given with the values); actives 0.64% (n = 30,000); in the data active = viability loss activity score above about 50%;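 note: higher score means fewer live cells and less ATP luminescence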
MITF inhib – inhibitors of MITF, primary screen, MITF inhibitor project, cell-based, luminescence; TRPM1 promoter luciferase, 24 h; AID 2240, 2010; inhibition, % (concentration not given with the values); actives 0.28% (n = 37,000); in the data active = inhibition above about 85%;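 note: human melanocyte line stably carrying TRPM1 promoter luciferase reporter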
ROS inducer – ROS inducers in U2OS cancer cells, primary screen, cell-based, H2DCF-DA fluorescence; U2OS ROS induction; AID 624156, 2012; actives 2% (n = 46,000); ROS induction (% of piperlongumine), % at 10 µM; in the data active = ROS induction above about 79%, passing the limit was not always enough
YB-1 expr inh – inhibitors of YB-1 gene expression, primary screen, cell-based, fluorescence; delta delta Cp (YB-1 minus CDIP) (concentration not given with the values); actives 0.37% (n = 30,000); U2OS, qRT-PCR YB-1 vs CDIP delta delta Cp, 16 h; stronger effect = higher value; zero = DMSO, each unit about twofold;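 active = delta delta Cp rounded down to an integer at or above 3, about 3 SD of DMSO wells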;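 note: higher means less YB-1 transcript or more CDIP transcript relative to DMSO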
Numbers stand for hits; 0 = inactive; - = no result given. An excerpt weighted towards active compounds, which were near 2.5% of everything screened.

SMILES	BJeLR viab HTS	MITF inhib	ROS inducer	YB-1 expr inh
CCOC(=O)c1cnc2ccc(OCC)cc2c1N(C)Cc1ccccc1	0	0	139.4	0
CC(=O)Nc1ccc(S(=O)(=O)NC(C)C)cc1	0	-	0	-
On1onc2c3cc(-c4ccccc4)nc3ccc21	60.7	0	0	0
CC(C)c1ccc(NS(=O)(=O)Cc2ccccc2)cc1	0	-	0	-
O=C(/C=C/c1ccco1)N(Cc1ccccc1)c1ccccn1	0	-	0	-
Cc1noc(C)c1S(=O)(=O)Nc1ccc2c(c1)CC(=O)N([C@@H](C)CO)C[C@H](C)[C@H](CN(C)CC1CCCCC1)O2	-	0	0	0
COc1ccccc1C1CC(=O)Nc2cc3c(cc21)CCC3 (stereo not given)	50.5	-	-	-
C[C@H](CO)N1C[C@H](C)[C@H](CN(C)CC2CC2)Oc2ccc(NC(=O)C3CC3)cc2C1=O	0	0	0	0
C=CCNC(=O)[C@H]1[C@@H]2C(=O)O[C@@H](c3ccccc3)[C@@H](c3ccccc3)N2[C@@H](c2ccc(OCCO)cc2)[C@]12C(=O)N(C(=O)OCCOC)c1ccc(C#CCC(C(=O)OC)C(=O)OC)cc12	-	-	156.5	0
C[C@@H]1CN([C@H](C)CO)C(=O)c2cccc(NC(=O)Nc3ccccc3)c2O[C@@H]1CN(C)Cc1ccc(Cl)c(Cl)c1	0	0	0	0
C[C@H]1CN([C@@H](C)CO)C(=O)Cc2cc(NS(=O)(=O)c3cn(C)cn3)ccc2O[C@H]1CN(C)Cc1ccc(Cl)c(Cl)c1	-	0	0	0
CC(C)NC(=O)CCn1c(=O)oc2ccccc21	0	-	-	-
COc1ccc(S(=O)(=O)N(C)C[C@@H]2Oc3ccc(NC(=O)Nc4ccccc4)cc3CC(=O)N([C@@H](C)CO)C[C@@H]2C)cc1	-	0	111.5	0
CCOC(=O)CN1C(=O)S/C(=C\c2ccccc2OCc2ccccc2F)C1=O	0	-	102.5	-
Cc1ccc(S(=O)(=O)N(C)C[C@H]2Oc3ccc(NC(=O)Nc4c(C)noc4C)cc3CC(=O)N([C@@H](C)CO)C[C@H]2C)cc1	-	0	0	9.83
Cc1noc(C)c1NC(=O)Nc1ccc2c(c1)CC(=O)N([C@@H](C)CO)C[C@@H](C)[C@@H](CN(C)S(=O)(=O)c1c(C)noc1C)O2	-	0	85.2	0
C=C(C)c1cccc(C(C)(C)NC(=O)NC23CC4CC(CC(C4)C2)C3)c1	0	-	-	-
O=c1c2cc3c(cc2[nH]c(=S)n1CCc1ccccc1Cl)OCO3	0	-	0	-
C[C@H]1CN([C@@H](C)CO)C(=O)c2cc(NC(=O)CCCCCC(=O)Nc3ccccc3N)ccc2O[C@@H]1CN(C)C(=O)Nc1ccc(F)cc1	0	0	107.7	0
CCOC(=S)SCc1cn2cccnc2n1	0	-	0	-
C=C1C(=O)O[C@H]2[C@H]1[C@@H](OC(=O)C(C)(O)C(C)Cl)C(OC(C)=O)/C(C(=O)OC)=C\CC[C@@]1(C)O[C@H]21 (stereo not given in full)	84.9	0	0	0
CC(C)NC(=O)Nc1ccc2c(c1)CC(=O)N([C@@H](C)CO)C[C@H](C)[C@@H](CN(C)C(=O)Nc1ccc(F)cc1)O2	-	0	0	0
Cc1ccccc1-n1c(SCCc2ccccc2)nc2ccccc2c1=O	0	-	0	-
Cn1c(SCCC(=O)O)nnc1-c1ccncc1	-	0	0	-
C=CCNC(=O)[C@@H]1[C@H]2C(=O)O[C@H](c3ccccc3)[C@H](c3ccccc3)N2[C@H](c2ccc(OCCO)cc2)[C@@]12C(=O)N(C(=O)OCCOC)c1ccc(C#CCC(C(=O)OC)C(=O)OC)cc12	-	-	132.2	0
SMILES	BJeLR viab HTS	MITF inhib	ROS inducer	YB-1 expr inh
CC(C)NC(=O)N(C)C[C@H]1Oc2ccc(NC(=O)Nc3ccc4c(c3)OCO4)cc2CC(=O)N([C@@H](C)CO)C[C@@H]1C	-	0	0	0
OCCN(CCO)c1nc(-c2ccccc2)nc2sc(-c3ccccc3)cc12	-	0	115.8	-
CC1CN(c2nc3ccccc3nc2SCC(=O)Nc2ccccc2)CC(C)O1 (stereo not given)	0	0	0	0
C[C@H](CO)N1C[C@H](C)[C@H](CN(C)C(=O)Nc2ccc(C(F)(F)F)cc2)Oc2ccc(NC(=O)Nc3ccc(F)cc3)cc2C1=O	-	0	96.2	0
O=C(Nc1ccc(OC(F)(F)F)cc1)OC1CN(C(c2ccccc2)c2ccccc2)C1	0	-	0	-
Cn1cc(C2=C(c3cn(CCCSC(=N)N)c4ccccc34)C(=O)NC2=O)c2ccccc21	56.5	0	75.8	0
CNC[C@@H]1Oc2ccc(NC(=O)NC(C)C)cc2CC(=O)N([C@H](C)CO)C[C@@H]1C	-	0	127.3	0
COC(=O)/C=C/S(=O)(=O)c1ccc(NC(C)=O)cc1	0	0	121.0	0
C[C@H]1CN([C@@H](C)CO)C(=O)c2cc(NC(=O)Cc3cn(C)c4ccccc34)ccc2O[C@H]1CN(C)Cc1ccc(Oc2ccccc2)cc1	0	0	0	0
COc1ccc(C)cc1NC(=O)CSc1nnc(-c2ccc(Cl)c(Cl)c2)n1C	-	0	0	-
CCOC(=O)c1nnn2c1nc(N(CC)CC)c1ccccc12	0	0	0	0
Cc1noc(C)c1S(=O)(=O)Nc1ccc2c(c1)CC(=O)N([C@H](C)CO)C[C@@H](C)[C@H](CN(C)CC1CCCCC1)O2	-	0	108.9	0
CNC1CCc2cc(OC)c(OC)c(OC)c2-c2ccc(OC)c(=O)cc21 (stereo not given)	58.5	0	0	0
O=C(/C=c1\[nH]/c(=C/c2ccc(F)cc2)c(=O)[nH]c1=O)c1ccccc1	70.2	-	0	-
COc1ccc(S(=O)(=O)Nc2ccc3c(c2)CC(=O)N([C@H](C)CO)C[C@@H](C)[C@@H](CN(C)S(=O)(=O)c2c(C)noc2C)O3)cc1	-	0	88.9	0
C[C@@H]1CN([C@@H](C)CO)C(=O)c2cc(NC(=O)Cc3ccccc3)ccc2O[C@H]1CN(C)C(=O)Nc1ccc(C(F)(F)F)cc1	0	0	0	0
C[C@@H]1CN([C@H](C)CO)C(=O)Cc2cc(NS(=O)(=O)c3ccc(Cl)cc3)ccc2O[C@H]1CN(C)C(=O)Nc1ccc(F)cc1	-	0	0	0
O=C(Nc1ccccc1N1CCCC1)c1cccc(OCc2ccccc2)c1	0	-	-	-
CN(C)c1c2c(c(C#N)c3nc4ccccc4n13)CCC2	0	-	-	-
COc1ccc(CSc2nnc3c4c5c(sc4nc(SC)n23)COC(C)(C)C5)cc1	0	-	0	-
CC(C)NC(=O)N(C)C[C@@H]1Oc2ccc(NC(=O)Nc3ccc4c(c3)OCO4)cc2CC(=O)N([C@H](C)CO)C[C@H]1C	-	0	125.9	0
Cc1cc(NC(=O)C(F)(F)F)n(-c2ccccc2)n1	0	-	-	-
C[C@H](CO)N1C[C@H](C)[C@H](CN(C)C(=O)Nc2ccc(F)cc2)Oc2ccc(NS(=O)(=O)c3ccc(Cl)cc3)cc2CC1=O	-	0	88.8	0
O=C(NC1CCCC1)c1cc(=O)[nH]c2ccc(Br)cc12	0	-	0	-
C=CCN(CC=C)c1nc(-c2ccccc2)nc2ccccc12	0	-	0	-
C[C@H]1CN([C@@H](C)CO)C(=O)Cc2cc(NS(=O)(=O)c3cn(C)cn3)ccc2O[C@H]1CN(C)Cc1ccc(Oc2ccccc2)cc1	-	0	88.6	0
C[C@@H]1CN([C@@H](C)CO)C(=O)c2cc(NC(=O)Cc3ccccc3)ccc2O[C@@H]1CN(C)C(=O)Nc1ccc(C(F)(F)F)cc1	-	0	93.7	0
C=CCSc1c2c(c(C#N)c3nc4ccccc4n13)CCC2	0	0	103.0	0
Cc1oc2c(c1C(=O)NC1CCCC1)C(=O)c1ccccc1C2=O	0	0	102.3	0
